From PubChem BioAssay
Rows were chosen to be rich in hits. Some 2.9% of all compounds tested hit in one or more screens of this group.
HGIII-sPLA2 inh: Blocks human group III sPLA2 activity; inhibition, % at 12.2 µM; AID 743126; Q9NZ20; QFRET BODIPY PC-A2 liposome hydrolysis, fluorescence; 0.56% of 370,000 active;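 active = inhibition above mean plus 3 SD of compounds lying within the high and low control bounds, cut at about 19% in these data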
Myeloid diff 2: myeloid differentiation induction. ER-HoxA9 myeloid progenitors, lysozyme-GFP differentiation, flow cytometry. calls only at 10 µM. 1% of 360,000 active;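 active = normalized GFP-positive differentiation at or above the plate's own cutoff, the solvent-only control mean plus 3 SD; inconclusive = no clear call, values can overlap the other calls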;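 note: cells exposed to compound for four days before flow analysis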
DAGLB inhibitor: blocks human DAGLB lipase activity; HEK293T DAGLB membrane lysate, EnzChek fluorogenic substrate; inhibition, % at 5.17 µM; 0.059% of 340,000 active; AID 504411; in the data active = inhibition above about 34%
Target sequence (Q8NCG7 whole entry, looked up): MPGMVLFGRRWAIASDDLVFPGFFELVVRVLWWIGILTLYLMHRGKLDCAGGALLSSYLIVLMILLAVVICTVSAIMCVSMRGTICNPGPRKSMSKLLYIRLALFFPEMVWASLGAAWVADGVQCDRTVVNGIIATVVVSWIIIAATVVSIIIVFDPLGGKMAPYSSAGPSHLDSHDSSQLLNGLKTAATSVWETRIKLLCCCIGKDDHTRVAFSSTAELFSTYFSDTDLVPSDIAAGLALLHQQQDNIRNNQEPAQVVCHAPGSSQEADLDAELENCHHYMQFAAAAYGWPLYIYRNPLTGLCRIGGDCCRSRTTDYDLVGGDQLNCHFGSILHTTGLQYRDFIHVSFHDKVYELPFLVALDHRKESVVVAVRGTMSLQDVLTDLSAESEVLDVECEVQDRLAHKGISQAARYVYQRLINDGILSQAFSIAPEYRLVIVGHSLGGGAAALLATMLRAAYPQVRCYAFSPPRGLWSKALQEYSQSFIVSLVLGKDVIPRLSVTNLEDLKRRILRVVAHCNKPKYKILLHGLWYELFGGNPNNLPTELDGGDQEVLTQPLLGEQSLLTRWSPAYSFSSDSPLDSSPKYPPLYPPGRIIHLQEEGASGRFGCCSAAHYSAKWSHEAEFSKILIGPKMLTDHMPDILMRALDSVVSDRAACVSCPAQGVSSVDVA
Rtt109 Vps75: C. albicans Rtt109 histone acetyltransferase inhibition | purified Rtt109/Vps75, ThioGlo CoA-SH fluorescence, 4 h | 0.16% of 330,000 active | AID 540336 | inhibition, % at 34.9 µM;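 active = inhibition of at least 50% in every replicate; inconclusive = best replicate reaches 50% inhibition but some replicates fall short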
ABHD5-PLIN5 inh: blocks binding of human ABHD5 to perilipin-5; inhibition, % at 4 µM; Q00G26+Q8WTS1; 0.78% of 360,000 active; Split G. princeps luciferase complementation, luminescence, 4 h; AID 602281;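 active = inhibition above the mean inhibition across every tested compound plus 3 SD, cut at about 22% in these data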
Cardio protect: protects H9c2 cardiomyocytes from peroxide injury; H2O2 injury protection, ATPLite, 2 h; 0.63% of 360,000 active; protection from H2O2 cell death, % at 20 µM;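 active = compounds giving at least 50% protection of heart cells from peroxide-induced death in the single-dose screen, raw or plate-pattern-corrected value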
hGIII sPLA2 conf: human GIII-sPLA2 inhibition, confirmation; shares compounds with HGIII-sPLA2 inh; recombinant hGIII-sPLA2, BODIPY PC-A2 QFRET fluorescence; inhibition, % at 12.2 µM; 34% of 2,000 active; AID 743280;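 active = mean inhibition across triplicates above the hit cutoff set in the earlier primary screen, cut at about 19% in these data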
BODIPY interf: counter-screen for HGIII-sPLA2 inhibitors: 535nm fluorescence interference | BODIPY FL product fluorescence interference, QFRET | 8.5% of 2,000 active | inhibition, % at 12.2 µM | shares compounds with HGIII-sPLA2 inh;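 active = average inhibition above the solvent-only control mean plus 3 SD, cut at about 6% in these data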
Hits are given with their value.

Screening CCN(CC)C(=O)CNC(=O)c1nn(-c2ccc(OC)c(Cl)c2)c(=O)c2ccccc12 returned HGIII-sPLA2 inh inactive, Myeloid diff 2 inactive, DAGLB inhibitor inactive, Rtt109 Vps75 inactive, ABHD5-PLIN5 inh inactive and Cardio protect inactive.
Screening COCCN(Cc1ccco1)C(=O)C1CCCN(c2ncnc3c2nc2n3CCCCC2)C1 (stereo unspecified) returned HGIII-sPLA2 inh inactive, DAGLB inhibitor inactive, Rtt109 Vps75 inactive, ABHD5-PLIN5 inh inactive and Cardio protect inactive.
For CN1CCN(CC(O)COc2ccc(C(=O)O)cc2)CC1 (stereo unspecified) the results were HGIII-sPLA2 inh 19, Myeloid diff 2 inactive, DAGLB inhibitor inactive, Rtt109 Vps75 inactive, ABHD5-PLIN5 inh inactive, Cardio protect inactive, hGIII sPLA2 conf inactive and BODIPY interf inactive.
`COCCn1c(SCC(=O)NCC2CCCO2)nc2c(c1=O)SC(C)C2` (stereo unspecified) gave HGIII-sPLA2 inh 20, Myeloid diff 2 inactive, DAGLB inhibitor inactive, Rtt109 Vps75 inactive, ABHD5-PLIN5 inh inactive, Cardio protect inactive, hGIII sPLA2 conf inactive and BODIPY interf inactive.
Screening O=C(O)c1cc(N=Nc2c(O)ccc3ccccc23)cc(C(=O)O)c1 returned HGIII-sPLA2 inh inactive, Myeloid diff 2 inactive, DAGLB inhibitor inactive, ABHD5-PLIN5 inh inactive and Cardio protect inactive.
Cc1cc(=O)oc2c3c(cc(OCC(=O)NCc4ccco4)c12)OC(C)(C)CC3 was read as HGIII-sPLA2 inh inactive, Myeloid diff 2 inactive, DAGLB inhibitor inactive, Rtt109 Vps75 inactive, ABHD5-PLIN5 inh inactive and Cardio protect inactive.
Screening C#CCOCCOCCOCCNc1nc(N2CCN(C(=O)CCCCCCCCCCNC(=O)[C@H](CCCCN)n3cc(C)nn3)CC2)nc(N2CCN(C(=O)CCCCCCCCCCNC(=O)[C@H](CCCCN)n3cc(CCCC(=O)O)nn3)CC2)n1 returned Myeloid diff 2 inactive, DAGLB inhibitor inactive, Rtt109 Vps75 inactive, ABHD5-PLIN5 inh inactive and Cardio protect inactive.
`Cc1cc2nc(/N=C(\N)NC(=O)N3c4ccccc4Sc4ccccc43)nc(C)c2cc1C` gave HGIII-sPLA2 inh 21, Myeloid diff 2 inactive, DAGLB inhibitor inactive, Rtt109 Vps75 inactive, ABHD5-PLIN5 inh inactive, Cardio protect inactive, hGIII sPLA2 conf inactive and BODIPY interf inactive.
`COc1ccc(-n2sc3c(c2=S)-c2cc(OC)ccc2NC3(C)C)cc1` gave HGIII-sPLA2 inh 27, Myeloid diff 2 inactive, DAGLB inhibitor inactive, Rtt109 Vps75 inactive, ABHD5-PLIN5 inh inactive, Cardio protect inactive, hGIII sPLA2 conf inactive and BODIPY interf 8.1.
`COc1ccc(C(=O)NNC(=S)NC(=O)c2ccc(OC)cc2)cc1` gave HGIII-sPLA2 inh 20, Myeloid diff 2 inactive, DAGLB inhibitor inactive, Rtt109 Vps75 inactive, ABHD5-PLIN5 inh inactive, Cardio protect inactive, hGIII sPLA2 conf 26 and BODIPY interf inactive.
For Cc1ccccc1Nc1ccc(S(=O)(=O)N2CCOCC2)cc1[N+](=O)[O-] the results were HGIII-sPLA2 inh 20, Myeloid diff 2 inactive, DAGLB inhibitor inactive, Rtt109 Vps75 inactive, ABHD5-PLIN5 inh inactive, Cardio protect inactive, hGIII sPLA2 conf inactive and BODIPY interf inactive.
Screening O=C(CNS(=O)(=O)c1cccs1)N1CCN(c2ncccn2)CC1 returned HGIII-sPLA2 inh inactive.
Cc1ccc(C(=O)OCC(=O)N2CCC(c3ccccc3)=N2)c(C)c1 was read as HGIII-sPLA2 inh inactive, Myeloid diff 2 inactive, DAGLB inhibitor inactive, Rtt109 Vps75 inactive, ABHD5-PLIN5 inh inactive and Cardio protect inactive.
`CCN(C/C=C/c1ccccc1OC)Cc1ccccc1` gave HGIII-sPLA2 inh inactive, Myeloid diff 2 inactive, DAGLB inhibitor inactive, Rtt109 Vps75 inactive, ABHD5-PLIN5 inh inactive and Cardio protect inactive.
`CCOC(=O)c1sc2nc(CC(=O)OC)nc(NCC(=O)OC)c2c1C` gave HGIII-sPLA2 inh inactive, Myeloid diff 2 inactive, DAGLB inhibitor inactive, Rtt109 Vps75 inactive, ABHD5-PLIN5 inh inactive and Cardio protect inactive.
CN(C)/N=C/c1c(O)ccc2ccccc12 was read as HGIII-sPLA2 inh inactive, Myeloid diff 2 inactive, DAGLB inhibitor inactive, Rtt109 Vps75 inactive, ABHD5-PLIN5 inh inactive and Cardio protect inactive.
`CSc1ncnc2c1ncn2CCCNCC1CCCO1` (stereo unspecified) gave HGIII-sPLA2 inh inactive, Myeloid diff 2 inactive, DAGLB inhibitor inactive, ABHD5-PLIN5 inh inactive and Cardio protect inactive.
